Assay outcomes deposited in PubChem by SRMLSC.
A340 absorber = compounds absorbing at 340 nm; compound absorbance at 340 nm, fold over control; fold change at 10 µM; 65,000 tested, under 10 active;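 active = at 10 µM dose, initial 340 nm absorbance at least 2 fold that of control wells; inactive = change under 2 fold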;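 note: initial absorbance extrapolated from kinetic A340 decline of NADH oxidation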
NADH enzymes = blocks coupling enzymes of NAD/NADH assays; hit rate 0.02% among 65,000; coupled PK/LDH NADH assays, four targets; IC50, µM (series often up to 10 µM); AID 774;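 active = single-dose screening hits from any of four coupled enzyme assays that gave an IC50 when retested across doses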;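 note: the DPM-DC format reads NADH fluorescence rather than 340 nm absorbance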
Spn DPM-DC inh = inhibitors of Streptococcus pneumoniae diphosphomevalonate decarboxylase. purified DPM-DC, PK/LDH coupled NADH fluorescence. calls only at 10 µM. hit rate 0.49% among 65,000. AID 556;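 active = the 320 compounds with the highest percent inhibition in the single-dose primary screen, excluding strongly autofluorescent ones, cut at about 32% in these data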;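 note: kinetic rate of NADH fluorescence loss reporting ADP formed by the decarboxylase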
MK inhibit = S. pneumoniae mevalonate kinase inhibition; inhibition, % at 10 µM; purified MK, PK/LDH-coupled NADH absorbance 340 nm; AID 555; hit rate 0.48% among 65,000;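 active = ranked among the strongest by inhibition in the single 10 µM screen, a fixed top-ranked set picked for dose follow-up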
Spn PMK inh = blocks S. pneumoniae phosphomevalonate kinase; purified PMK, PK/LDH-coupled NADH absorbance 340 nm; inhibition, % at 10 µM; hit rate 0.49% among 65,000;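 active = top-ranked compounds by inhibition in the single 10 µM screen, taking a fixed number of the strongest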
Fluor 339 460 = intrinsic fluorescence of library compounds, ex339/em460 – biochemical, MLSMR library, data from DPM-DC assay, artefact control, profiling panel; compound autofluorescence, ex339/em460 nm, NADH buffer; hits give high values; 1 = no-compound wells, NADH background; fluorescence fold increase at 10 µM; hit rate 5.5% among 65,000; AID 709;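 active = at 10 µM, mean starting fluorescence two-fold or more over control wells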;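 note: signal is the first read of a kinetic run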
Hits are given with their value; - = inactive; . = no result given; + = active, no number. Hits are enriched below; roughly 6.5% of the tested compounds scored in any of these assays.

SMILES	A340 absorber	NADH enzymes	Spn DPM-DC inh	MK inhibit	Spn PMK inh	Fluor 339 460
Cc1cccc(C)c1NC(=O)N1CCC(N2CCCCC2)CC1	-	-	-	-	-	-
CC(C)c1nc(N2CCN(C(=O)c3ccccc3)CC2)c(C#N)c2c1COC(C)(C)C2	-	-	.	-	-	2.1
Cn1cnnc1SCC(=O)n1c2ccccc2c2ccccc21	-	-	-	67	42	-
CCCCS(=O)(=O)C(=C1Nc2ccccc2N1)S(=O)(=O)CCCC	-	-	-	-	26	-
CC1(C(=O)O)CCC(C(=O)N2CCOCC2)C1(C)C (stereo not given)	-	-	-	-	-	-
CCCn1c(SCC#N)nc2c(c1=O)C1(CCCC1)Cc1ccccc1-2	-	-	-	-	-	-
CCOCCc1nnc(NC(=O)COC)s1	-	-	-	-	-	-
CN1C(=O)c2cccc3c(S(=O)(=O)Nc4ccccn4)ccc1c23	-	-	-	-	-	-
COC(=O)CCN(c1ccccc1)S(=O)(=O)c1ccc(OC)cc1	-	-	-	-	-	-
Cc1ccc(-n2nc3c(c2NC(=O)c2c(-c4ccccc4Cl)noc2C)CS(=O)(=O)C3)c(C)c1	-	-	-	-	25	-
CCCNc1ncccc1C(N)=O	-	-	.	-	-	3.4
CC1(C)Cc2c(C#N)c(SCc3ccccc3)nc(N3CCOCC3)c2CO1	-	-	-	-	-	-
Cc1ccc2nc(-c3ccc(S(=O)(=O)N4CCOCC4)cc3)cn2c1	-	-	.	-	-	3
Cc1ccc2[nH]c(=O)c3cc(C(=O)N(C)Cc4ccco4)sc3c2c1	-	-	.	-	-	2.2
CCOC(=O)c1oc2cccc(OCC(O)CNC(C)C)c2c1C (stereo not given)	-	-	.	-	-	3.6
N#Cc1nc(-c2ccccc2Cl)oc1NCC1CCCO1 (stereo not given)	-	-	-	-	-	-
Cc1cc2n(n1)C(c1ccco1)Nc1ccccc1-2 (stereo not given)	-	-	-	-	-	-
Cc1nc(N2CCOCC2)c(C#N)c2c1COC(C)(C)C2	-	-	.	-	-	2.3
COc1cc2nc(N3CCNCC3)nc(N)c2cc1OC	-	-	.	-	-	4
Cc1cccc(OCc2nc(C#N)c(N3CC(C)CC(C)C3)o2)c1 (stereo not given)	-	-	-	-	-	-
CCn1c(=NC(=O)c2ccc(S(=O)(=O)N3CCOCC3)cc2)sc2cccc(OC)c21	-	-	.	-	-	4.7
c1ccc2c(N3CCCCC3)nc(N3CCCCC3)nc2c1	-	-	-	-	-	-
COc1cc2c(cc1OC)-c1cc(Nc3ccc4c(c3)OCCO4)nc(=O)n1CC2	-	-	-	-	-	-
Cc1noc(/C=C/N(C)C)c1S(=O)(=O)N1CCCC(C(=O)NC(C)c2ccccc2)C1 (stereo not given)	-	-	-	-	-	-
N#Cc1nc(-c2ccco2)oc1N1CCN(Cc2ccccc2)CC1	-	-	-	-	-	-
SMILES	A340 absorber	NADH enzymes	Spn DPM-DC inh	MK inhibit	Spn PMK inh	Fluor 339 460
COc1ccccc1-c1cc(C(F)(F)F)nc(S(=O)(=O)CCCC(=O)N2CCOCC2)n1	-	-	-	-	-	-
Cc1nn(CCc2nn[nH]n2)c2nc(C(F)(F)F)cc(C(F)(F)F)c12	-	-	.	-	-	5
CCOC(=O)N1CCN(C(=O)Cc2ccsc2)CC1	-	-	-	-	-	-
Cc1cc(NC(=O)c2ccccc2NS(=O)(=O)c2c(C)c(C)cc(C)c2C)no1	-	-	.	-	-	2.3
COc1ccc2cc3cc(C(=O)NCCN4CCN(c5ccccc5F)CC4)oc3nc2c1	-	-	.	-	-	5.1
Nn1c(Nc2ccccc2)nc2ccccc2c1=O	-	-	-	-	-	-
Cc1ccc(-n2nnnc2SCc2nnc(-c3ccccc3Br)o2)c(C)c1	-	-	-	-	-	-
CC(=O)Nc1ccc2oc(-c3cc(F)c(F)cc3Cl)nc2c1	-	-	.	-	-	3.8
COCC(=O)N(C)c1nnc(-c2ccccn2)s1	-	-	-	-	-	2
CCOc1ccc(N(CC(=O)Nc2ccc(F)c(F)c2)S(=O)(=O)c2c(C)noc2C)cc1	-	-	+	-	-	-
COc1ccc(-c2nc(C#N)c(NCC3CCCO3)o2)cc1OC (stereo not given)	-	-	.	-	-	3.9
CC1CCCN(C(=O)CSCC(=O)N=c2sc3ccccc3n2C)C1 (stereo not given)	-	-	-	-	-	-
CC(=O)Nc1ccc(C2Nc3ccccc3C(=O)N2C2CCCCC2)cc1 (stereo not given)	-	-	.	-	-	2.2
CCCCCn1c(CN2CCN(c3cc(Cl)ccc3C)CC2)nc2c1c(=O)[nH]c(=O)n2C	-	-	-	-	-	-
Cc1ccc(-n2sc3ccccc3c2=O)cc1S(=O)(=O)N1CCCCC1	-	-	+	100	-	-
O=C1Nc2ccc(S(=O)(=O)N3CCOCC3)c3cccc1c23	-	-	.	-	-	4
CC(C)c1cc(C(=O)Nc2ccc3c(c2)OCO3)no1	-	-	-	-	-	-
Cc1ccc(CC2CC(=O)N(c3ccc(Cl)cn3)C2=O)cc1 (stereo not given)	-	-	-	-	-	-
COc1ccc(-c2nnc3ccc(SCC(=O)N4CCN(c5ccccc5)CC4)nn23)cc1	-	-	-	-	-	-
O=C(NCc1ccccn1)c1cn(CCc2ccccc2)nn1	-	-	-	-	-	-
COc1ccc(-c2nnc(-c3ccc(N)cc3)o2)cc1	-	-	.	-	-	2.9
OCCCCNc1cccc2ccccc12	-	-	.	-	-	3.7
CCOC(=O)COc1ccc(S(=O)(=O)N2CCc3ccccc3C2)cc1	-	-	-	-	-	-
CCC(=O)Nc1cccc(NC(=O)CSc2nnnn2Cc2ccccc2)c1	-	-	+	-	-	-
O=C(O)c1ccc2cc[nH]c2c1	-	-	-	-	-	-
SMILES	A340 absorber	NADH enzymes	Spn DPM-DC inh	MK inhibit	Spn PMK inh	Fluor 339 460
C=CCNc1oc(-c2ccc(OCC)cc2)nc1C#N	-	-	.	-	-	2.3
O=C(NCc1cccnc1)c1cnn2ccccc12	-	-	-	-	-	-
CCOC(=O)C1CCCn2c1nc1sc3c(c1c2=O)CCCC3 (stereo not given)	-	-	-	-	-	-
COc1ccccc1-c1cc(C(=O)Nc2ccc(F)cc2F)no1	-	-	-	-	-	2.12
CCOC(=O)Cc1c(C)nc(-c2ccccc2)[nH]c1=O	-	-	-	-	-	-
COc1ccc(OC)c(S(=O)(=O)NCCC2=CCCCC2)c1	-	-	-	-	-	-
O=C(CSc1nnnn1Cc1ccccc1)NCCc1ccccc1	-	-	+	-	-	-
CC(Sc1nnc(-c2cc3ccccc3o2)n1-c1ccccc1)C(=O)O (stereo not given)	-	-	-	-	-	-
COc1cc(C(=O)Nc2ccc(-c3nc4cc(C)ccc4o3)c(O)c2)cc(OC)c1OC	-	-	.	-	-	4.7
